Results published in the supplement of paper PMC3334620.
The full ranking holds about 33,000 sequences; the median of “E-score (-0.5 to 0.5)” is about -0.016, and the highest 2% start at about 0.3. The list comes from a sample in which the highest values are over-represented; it also holds similar and randomly drawn sequences.

target: T1, Yer184c (UniProt P39961); test: PBM E-score (8-mer binding enrichment) (E-score (-0.5 to 0.5)); higher = stronger / more preferred TF binding; settings: protein concentration: 100 nM; construct: GST-full length
T1 sequence: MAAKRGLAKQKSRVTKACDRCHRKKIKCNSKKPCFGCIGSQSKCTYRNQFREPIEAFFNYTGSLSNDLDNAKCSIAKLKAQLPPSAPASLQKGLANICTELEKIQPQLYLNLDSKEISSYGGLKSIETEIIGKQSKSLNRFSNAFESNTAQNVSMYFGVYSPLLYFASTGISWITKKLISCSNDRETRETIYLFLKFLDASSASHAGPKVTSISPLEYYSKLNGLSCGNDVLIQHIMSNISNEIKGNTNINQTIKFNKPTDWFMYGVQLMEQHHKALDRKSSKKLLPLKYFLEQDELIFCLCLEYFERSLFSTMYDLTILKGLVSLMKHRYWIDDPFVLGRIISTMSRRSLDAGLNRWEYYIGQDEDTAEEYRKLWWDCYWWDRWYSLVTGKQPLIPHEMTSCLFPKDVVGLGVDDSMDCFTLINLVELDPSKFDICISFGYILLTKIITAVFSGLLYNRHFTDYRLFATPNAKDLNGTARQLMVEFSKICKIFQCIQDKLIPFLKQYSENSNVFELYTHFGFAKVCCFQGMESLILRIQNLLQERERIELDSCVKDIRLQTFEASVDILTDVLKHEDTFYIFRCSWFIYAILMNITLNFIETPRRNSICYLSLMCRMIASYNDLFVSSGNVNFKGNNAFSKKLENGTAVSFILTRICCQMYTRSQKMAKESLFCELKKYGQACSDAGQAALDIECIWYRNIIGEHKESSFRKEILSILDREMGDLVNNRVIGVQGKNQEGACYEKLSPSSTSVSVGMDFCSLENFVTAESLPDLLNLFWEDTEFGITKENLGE
Procedure, shortened: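 Using PURExpress in vitro transcription/translation, GST-tagged yeast transcription factors were made in full-length or DNA-binding-domain form. These were applied at about 100-200 nM to double-stranded universal all-10-mer Agilent arrays, and bound protein was detected with fluorescent anti-GST. Scans were normalised with masliner before the Universal PBM Analysis Suite assigned E-scores to ungapped eight-base words pooled with their reverse complements.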

Sequence | PBM E-score
CTTAGTGC | 0.081
CGGAATTA | 0.352
CGTGCGTC | 0.0693
CGTAGCTC | -0.0585
CGCGGCAA | 0.274
CTTTAAAC | -0.052
TGCCGCAA | 0.135
TCTAACCA | 0.0158
CCCGGATA | 0.286
AGGACAAG | -0.102
ACAACCGA | 0.261
CGAGCTCC | 0.0493
TTAGGAAA | 0.146
ATACTCTG | 0.006
CACTTATC | -0.0553
GTCCCGGA | 0.318
AACGATAA | 0.0408
GCCGGAAC | 0.403
TACCTCAA | -0.122
CCGGTCTC | 0.0994
GTCGGACA | 0.193
CTTCCGTA | 0.322
CCGCGCGG | 0.386
CGCCGACA | 0.18
AGAGCTCA | -0.142

Sequence | PBM E-score
ATTCGGTG | 0.155
TACCGGGA | 0.207
ATATTTAC | 0.202
ATATACAA | 0.219
ATACCGAC | 0.0349
CATTAGGG | -0.12
CCCACGAA | -0.0234
TGGGTCAA | -0.147
CCCGGCAC | 0.0863
AAGCCGAG | 0.286
AGGAACAG | -0.19
TGACGGAA | 0.17
GCCCGCAC | -0.0678
GCCGGCCC | 0.343
CGGGACGC | -0.0137
ACGGAAAT | 0.39
TACAATAA | 0.14
CCGCCGAC | 0.109
TCCCGGAA | 0.391
AGGTAGAA | -0.0769
CCACAGTC | -0.3
TTCGGCAA | 0.336
GCCGGCAC | 0.422
TATCCGCA | 0.293
CAGGAACC | -0.147

Sequence | PBM E-score
CTCCCGGA | 0.243
AGGGAACC | -0.101
CAGCCGGG | 0.127
CATGGTAC | -0.223
AAAGTGCA | -0.0658
AGGAAATA | 0.249
ATCCGAAA | 0.321
ATGCTAAA | 0.0332
CCTGGAGA | -0.035
AGGCCGAG | 0.143
ATCCCGGG | 0.36
ACAGCGAA | 0.117
AAGCTCCG | 0.339
AAGCCGAT | 0.356
ACATACCA | -0.12
ACTCATTA | -0.0725
CAGGGCTC | -0.226
GCCCTTCA | -0.0881
ATATTATG | 0.261
AGGTAAAG | 0.106
CCCTTGAA | -0.0291
AAGTTCCT | 0.0951
AGCTCGGG | 0.138
AGTACTAG | 0.0969
ACCGGAAA | 0.376

Sequence | PBM E-score
ACAAGGTC | -0.234
CCGAAAAG | 0.31
ACCGGCCC | 0.13
GTGGCCAA | -0.156
CGGGTTGC | 0.118
ACCCTAGC | -0.109
GTTAGAAA | 0.184
CAGAAGGA | -0.224
CCCGAAAC | 0.0699
CCGGCCCG | 0.386
ACCCCGGC | 0.0581
ACGGACGA | 0.237
CCGTGCCA | -0.127
AGGAACGA | -0.141
AAATATAT | 0.305
CATGCCTA | -0.261
ATAGTGAC | -0.0492
ACGGCAGG | -0.117
AAATTTGT | 0.213
CTCCGAAG | 0.303
CGGAAACA | 0.314
CGGAGTAC | 0.0421
TCGCCAAA | -0.0461
CGGCGGTA | 0.348
ACGGCTTC | 0.0891

Sequence | PBM E-score
ACGGCTAA | 0.233
GACACCTA | -0.129
CGCATGAA | 0.0183
GAACACCC | -0.0175
CCAATCGC | -0.072
ACTAACGA | 0.00902
ACGGAAAC | 0.306
AATTTATG | 0.307
TACCAAAA | 0.0716
TGCAAAAA | 0.00535
CTCATTAA | 0.067
TACCGGAA | 0.409
CTCCGTAA | 0.0982
AACGAAGT | -0.0531
CCATCTAC | -0.15
CCCGGACG | -0.0945
AAAAACAG | 0.115
AGTTTCCA | 0.111
TCGCCGCA | 0.0686
ACTCCGTG | 0.1
CGGAAATC | 0.315
AAGGGCGA | -0.211
GGACCACC | -0.116
AAGTAGCC | -0.0314
CGGATCCG | 0.445

Sequence | PBM E-score
ACATGCTG | -0.257
CATGCGCC | -0.092
GAGGTCGA | -0.158
ACCTCACT | -0.0518
AAATCCGG | 0.394
GGGTAGAA | -0.0545
ATCCGCGG | 0.359
TGAGCACA | 0.0117
ACCCGGAA | 0.346
AAACTCCT | -0.18
GAGGTGCC | 0.0277
CGACGCCG | 0.239
ATCCCTAG | -0.0477
CCTCCGGA | 0.337
TAAATCCA | 0.00272
GTTTCGGA | 0.304
CCGGAAAC | 0.396
AGTGCACT | 0.067
AGGACCTG | -0.174
AACCGGTT | 0.359
TATTCCAA | 0.115
TAGAAATA | 0.126
ACTTCTCG | 0.17
CCGGCTCA | 0.362
CCTGCTGC | -0.143

Sequence | PBM E-score
AAACTCGA | 0.0301
GGAAAAAC | 0.124
AAATTCCG | 0.384
AACCGGAG | 0.358
GAACTCAA | 0.0685
CGGAACTC | 0.202
CAGTCGCG | -0.189
CTCTTATA | 0.145
TCAACACA | 0.179
GCTACCGA | 0.0575
AGCGGATA | 0.0602
ATCGGACA | 0.303
TGGTAAAA | 0.203
GAAGAGTA | 0.113
AGCGGCCG | 0.315
AATTTTAA | 0.252
CCAGCTTC | -0.0253
CACTAGGC | -0.175
GTGAGGGA | -0.252
CCGGACGA | 0.323
ATTCTGCC | 0.201
AATCCGGG | 0.269
AGAGATCC | -0.00438
CAAAACCG | 0.116
